Bioassay records from PubChem.
Sampled rows, rich in hits. Any-hit rate of the full collection: about 0.45%.
NCOA2 inhibitor: inhibits human steroid receptor coactivator 2; hit rate 0.17% among 370,000; HEK293 GAL4-SRC2 luciferase reporter, luminescence; AID 651957; inhibition, % at 9 µM; Q15596;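 active = inhibition above the mean inhibition of all tested compounds plus 3 SD, set per campaign, cut at about 52% in these data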;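 also: 0% = DMSO treated cells and 100% = cells given Gossypol at 36 µM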
NCOA3 inh: human NCOA3 inhibition; Q9Y6Q9; HEK293 GAL4-SRC3 luciferase reporter, luminescence; inhibition, % at 3.6 µM; hit rate 0.17% among 360,000; AID 588352;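 active = inhibition above a per-campaign cutoff, the mean of all compounds plus 3 SD, cut at about 60% in these data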;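 also: 0% = DMSO-treated cells and 100% = gossypol-treated cells at 36 µM; higher means less SRC3-driven luciferase light from the GAL4 reporter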
LGR2 inh: inhibitors of bursicon-induced Drosophila LGR2 receptor cAMP signaling; hit rate 0.35% among 380,000; HEK293 LGR2, CRE-luciferase, bursicon-stimulated, 4 h; inhibition, % at 9.99 µM; AID 720647;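 active = drop in luminescence signal, shown as inhibition above about 50% in the replicate tests, limit read from the data, passing the limit was not always enough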;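 also: agonist challenge used bursicon conditioned medium at about half maximal strength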
LRH-1 inv ag: NR5A2 inverse agonism in reporter assay; O00482; hit rate 0.13% among 360,000; inhibition, % at 3.6 µM; HEK293T StAR-luciferase reporter, LRH-1 transfected, 24 h;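 active = inhibition above the mean inhibition of all tested compounds plus 3 SD, cut at about 73% in these data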;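 also: 0% = DMSO wells and 100% = reporter-only cells lacking LRH-1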
Target sequence (O00482 whole entry, looked up): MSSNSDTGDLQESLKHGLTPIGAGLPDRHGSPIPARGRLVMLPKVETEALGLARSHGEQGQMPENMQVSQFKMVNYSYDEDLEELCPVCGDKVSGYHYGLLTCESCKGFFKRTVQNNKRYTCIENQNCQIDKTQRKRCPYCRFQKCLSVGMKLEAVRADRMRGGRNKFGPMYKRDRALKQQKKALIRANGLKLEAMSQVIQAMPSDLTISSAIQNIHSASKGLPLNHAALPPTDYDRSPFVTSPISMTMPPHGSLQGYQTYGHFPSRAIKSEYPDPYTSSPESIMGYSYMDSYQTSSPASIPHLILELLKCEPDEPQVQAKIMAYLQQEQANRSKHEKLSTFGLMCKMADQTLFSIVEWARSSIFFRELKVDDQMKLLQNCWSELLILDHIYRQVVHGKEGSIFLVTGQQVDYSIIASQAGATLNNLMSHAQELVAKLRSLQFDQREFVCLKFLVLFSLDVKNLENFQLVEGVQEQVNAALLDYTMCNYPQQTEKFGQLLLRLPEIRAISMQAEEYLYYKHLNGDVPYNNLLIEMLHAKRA
NCOA1 inh: human NCOA1 inhibition; HEK293 GAL4-SRC1 luciferase reporter, luminescence; inhibition, % at 3.6 µM; hit rate 0.12% among 360,000;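 active = inhibition above the campaign mean plus 3 SD, with each screening campaign given its own cutoff, cut at about 60% in these data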;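 also: 0% = DMSO treated cells and 100% = gossypol at 36 µM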
An asterisk follows results filed as active.

What do the screens show for `COc1ccc2c3c(n(C)c2c1)[C@@H](CO)N(Cc1cccnc1)CC31CCN(C(=O)c2cccnc2)CC1`?
LGR2 inh: -9

How did Cc1noc(/C=C/Nc2ccc(F)cc2F)c1[N+](=O)[O-] do in these assays?
NCOA2 inhibitor: -79; NCOA3 inh: -93; LGR2 inh: -108; LRH-1 inv ag: -104; NCOA1 inh: -85

What do the screens show for `Cc1scc(C(=O)N/N=C/c2ccc([N+](=O)[O-])o2)c1C`?
NCOA2 inhibitor: 71*; NCOA3 inh: -1; LGR2 inh: -4; LRH-1 inv ag: 49; NCOA1 inh: 14

Results for O=C(/C=C/c1c[nH]c2ccccc12)c1ccccc1 ?
NCOA2 inhibitor: -26; NCOA3 inh: -68; LGR2 inh: -70; LRH-1 inv ag: -126; NCOA1 inh: -111

Results for N#C[C@@H]1[C@@H](c2ccc(C#Cc3cccnc3)cc2)[C@@H](CO)N1C(=O)C1CCCC1 ?
LGR2 inh: -7

What do the screens show for `O=C(Nc1cccc(C(F)(F)F)c1)c1cccc2c(-c3cccnc3)coc12`?
NCOA3 inh: -6; LRH-1 inv ag: 1; NCOA1 inh: 4

Results for C[C@@H]1CN([C@@H](C)CO)C(=O)Cc2cc(NS(C)(=O)=O)ccc2O[C@H]1CN(C)C(=O)Nc1ccc2c(c1)OCO2 ?
LGR2 inh: 3

What do the screens show for `O=C(C1CCCC1)N1C[C@@H]2N[C@H](C1)C2c1ccc(-c2cccc(F)c2)cc1` (stereo partly specified)?
LGR2 inh: -16

How did CCc1ccc(/C=N/NC(=O)c2ccccn2)cc1 do in these assays?
NCOA2 inhibitor: -20; NCOA3 inh: -49; LGR2 inh: 71*; LRH-1 inv ag: -139; NCOA1 inh: -104

Results for N#Cc1ccccc1COc1ccc(/C=C/C(=O)O)cc1 ?
NCOA2 inhibitor: 69*; NCOA3 inh: 14; LGR2 inh: -15; LRH-1 inv ag: 27; NCOA1 inh: 5

How did COc1ccc(-c2coc3c(C(=O)Nc4cc(OC)c(OC)c(OC)c4)cccc23)c(C)c1 do in these assays?
NCOA2 inhibitor: 23; NCOA3 inh: 38; LGR2 inh: 58*; LRH-1 inv ag: 20; NCOA1 inh: 42

Results for COc1ccc(C[C@H]2CN3C(=NC[C@@H]3Cc3ccccc3)N2CCNC(=O)CCC2CCCCC2)cc1 ?
NCOA2 inhibitor: -12; NCOA3 inh: 9; LGR2 inh: 82*; LRH-1 inv ag: 11; NCOA1 inh: 15

How did O[C@@H]1[C@@H](O)C=C2CCN3Cc4cc5c(cc4[C@H]1C23)OCO5 (stereo partly specified) do in these assays?
NCOA2 inhibitor: 36; NCOA3 inh: 89*; LGR2 inh: 88*; LRH-1 inv ag: 98*; NCOA1 inh: 75*

Results for COc1cc(/C=C/C(=O)N2CCCN(C(=O)/C=C/c3cc(OC)c(OC)c(OC)c3)CC2)cc(OC)c1OC ?
NCOA2 inhibitor: 10; NCOA3 inh: -7; LGR2 inh: 4; LRH-1 inv ag: -16; NCOA1 inh: -40

How did CNC[C@H](CC1CCCCC1)NC[C@H](Cc1ccccc1)NCCC12CC3CC(CC(C3)C1)C2 do in these assays?
NCOA2 inhibitor: -12; NCOA3 inh: -4; LGR2 inh: 101*; LRH-1 inv ag: -10; NCOA1 inh: -2

How did Clc1ccccc1OCc1nnc(-c2ccccc2Br)o1 do in these assays?
NCOA2 inhibitor: -68; NCOA3 inh: -39; LRH-1 inv ag: -92; NCOA1 inh: -105

Results for COc1cc(NC(=O)c2cccc3c(-c4cccnc4)coc23)cc(OC)c1OC ?
NCOA2 inhibitor: 29; NCOA3 inh: 16; LGR2 inh: 86*; LRH-1 inv ag: 28; NCOA1 inh: 35

Results for C[C@H](CO)N1C[C@H](C)[C@H](CN(C)S(=O)(=O)c2cccs2)OCCCC[C@H](C)Oc2ccc(NC(=O)NC3CCCCC3)cc2C1=O ?
LGR2 inh: 13

How did CCC(C)(C)c1ccc(OCCCC[n+]2cccc(C)c2C)c(C(C)(C)CC)c1 do in these assays?
NCOA2 inhibitor: -32; NCOA3 inh: 65*; LRH-1 inv ag: 79*; NCOA1 inh: 34

Results for COc1ccc2c3c(n(C)c2c1)[C@H](CO)N(C(=O)Nc1ccc(F)cc1)CC31CN(S(=O)(=O)c2cccc(F)c2)C1 ?
LGR2 inh: 6

How did N=c1c2c(-c3ccccc3)c(-c3ccccc3)n(Cc3ccco3)c2ncn1CCCN1CCOCC1 do in these assays?
NCOA2 inhibitor: -15; NCOA3 inh: 16; LGR2 inh: inconclusive; LRH-1 inv ag: -4; NCOA1 inh: 10

How did Fc1ccccc1/C=C/c1ccc2ccccc2n1 do in these assays?
NCOA2 inhibitor: -46; NCOA3 inh: -45; LGR2 inh: 90*; LRH-1 inv ag: -106; NCOA1 inh: -93

How did Cc1ccc(S(=O)(=O)N(C)C)cc1NC(=O)COc1ccccc1C(=O)Nc1ccccc1 do in these assays?
NCOA2 inhibitor: -21; NCOA3 inh: 3; LGR2 inh: -9; LRH-1 inv ag: 8; NCOA1 inh: 0

What do the screens show for `COc1ccc2c3c([nH]c2c1)[C@@H](CO)N(Cc1cccnc1)CC31CN(C(=O)CN(C)C)C1`?
LGR2 inh: -2

What do the screens show for `COc1ccc2nc(Nc3nc(CSc4nc5ccccc5[nH]4)cc(=O)[nH]3)nc(C)c2c1`?
NCOA2 inhibitor: -57; NCOA3 inh: -13; LGR2 inh: 87*; LRH-1 inv ag: -7; NCOA1 inh: -4

Results for O=C(C1CCC1)N1CC[C@@H]2[C@H](CO)Nc3ccc(-c4cccc(F)c4)cc3[C@@H]21 ?
LGR2 inh: -9

What do the screens show for `COc1cccc2[nH]c(=O)c(-c3ccccc3)cc12`?
NCOA2 inhibitor: -44; NCOA3 inh: 83*; LGR2 inh: -54; LRH-1 inv ag: -98; NCOA1 inh: -61

Results for c1ccc2c(C3=NNC(=NC4CC4)SC3)c[nH]c2c1 ?
NCOA2 inhibitor: -58; NCOA3 inh: -116; LGR2 inh: 58*; LRH-1 inv ag: -142; NCOA1 inh: -133

What do the screens show for `O=c1cc(-c2c(F)c(F)c(F)c(F)c2F)oc2ccccc12`?
NCOA2 inhibitor: 16; NCOA3 inh: 23; LGR2 inh: 67*; LRH-1 inv ag: -3; NCOA1 inh: -6

Results for CCCCCc1ccc(OCCC[n+]2ccccc2)c(CCCCC)c1 ?
NCOA2 inhibitor: 5; NCOA3 inh: 66*; LGR2 inh: 15; LRH-1 inv ag: 59; NCOA1 inh: 34

What do the screens show for `O=C(NC1CCCC1)C(c1ccccc1)n1c(-c2cccs2)nc2ccccc21` (stereo unspecified)?
NCOA2 inhibitor: 2; LGR2 inh: 14; LRH-1 inv ag: -4

Results for CC(C)c1ccc(/C=C(\c2nc3ccccc3[nH]2)S(=O)(=O)c2ccccc2)cc1 ?
NCOA2 inhibitor: 53*; NCOA3 inh: 73*; LGR2 inh: 59*; LRH-1 inv ag: 57; NCOA1 inh: 28

What do the screens show for `O=C(Nc1ccc(CN2CCOCC2)cc1)c1ccc(-c2cccc(Cl)c2)o1`?
NCOA2 inhibitor: -3; NCOA3 inh: 16; LRH-1 inv ag: -9; NCOA1 inh: 3

What do the screens show for `CCCNC(=O)N1CCC2(CC1)CN(C(=O)NC(C)C)[C@@H](CO)c1c2c2ccc(OC)cc2n1C`?
LGR2 inh: 14

What do the screens show for `C=C(C(=O)c1ccccc1)C(C)CC(=O)c1ccccc1` (stereo unspecified)?
NCOA2 inhibitor: 36; NCOA3 inh: 32; LGR2 inh: 11; LRH-1 inv ag: -3; NCOA1 inh: 1

How did N=c1c2c(-c3ccccc3)c(-c3ccccc3)n(Cc3ccccc3)c2ncn1CCO do in these assays?
NCOA2 inhibitor: -52; NCOA3 inh: 69*; LRH-1 inv ag: 50; NCOA1 inh: 52
